# Results taken from the supplement of paper PMC8728848.
# Many of the other results were omitted from the sample, so the strongest signals are more common in it than they were.
# B1: GNAT (Pseudomonas aeruginosa), Q9HV14 (protein)
# chain: MQLSHRPAETGDLETVAGFPQDRDELFYCYPKAIWPFSVAQLAAAIAERRGSTVAVHDGQVLGFANFYQWQHGDFCALGNMMVAPAARGLGVARYLIGVMENLAREQYKARLMKISCFNANAAGLLLYTQLGYQPRAIAERHDPDGRRVALIQMDKPLEP
# Columns and labels:
# Assay in all cases: glycan array binding signal (z-score within array); higher = stronger binding
# Conditions in all cases: glycan notation: IUPAC condensed, linker removed
# [1] = target: GlcNAc(b1-4)[GlcNAc(b1-6)]GalNAc
# Summary of the method: (§1)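 The binding signal is a Z-score computed within each array. Data were drawn from 3228 arrays in the Consortium for Functional Glycomics database, restricted to those with a known protein sequence. Scores were averaged over arrays of the same protein sequence at different concentrations or buffers, and over linkers, and negative values can be taken as non-binding.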
# [2] = target: Neu5Ac(a2-3)Gal(b1-3)GlcNAc6S
# Summary of the method: as §1
# [3] = target: Neu5Ac(a2-3)Gal(b1-4)GlcNAc(b1-3)Gal
# Summary of the method: as §1
# [4] = target: Neu5Ac(a2-3)Gal(b1-4)GlcNAc(b1-6)[Neu5Ac(a2-3)Gal(b1-3)]GalNAc
# Summary of the method: as §1
# [5] = target: Neu5Ac(a2-3)Gal(b1-4)[Fuc(a1-3)]GlcNAc(b1-3)GalNAc
# Summary of the method: as §1
# [6] = target: Neu5Ac(a2-3)Gal(b1-4)[Fuc(a1-3)]GlcNAc(b1-6)[Gal(b1-3)]GalNAc
# Summary of the method: as §1
# [7] = target: Neu5Ac(a2-3)[Neu5Ac(a2-6)]GalNAc
# Summary of the method: as §1
# [8] = target: Neu5Ac(a2-6)Gal(b1-4)GlcNAc(b1-2)Man(a1-3)[GlcNAc(b1-2)Man(b1-4)GlcNAc(b1-2)Man(a1-6)]Man(b1-4)GlcNAc(b1-4)GlcNAc
# Summary of the method: as §1
# [9] = target: Neu5Ac(a2-6)Gal(b1-4)GlcNAc(b1-3)Gal(b1-3)GlcNAc
# Summary of the method: as §1
# [10] = target: Neu5Ac(a2-6)GalNAc
# Summary of the method: as §1
# [11] = target: Neu5Ac(a2-8)Neu5Ac(a2-3)[GalNAc(b1-4)]Gal(b1-4)Glc
# Summary of the method: as §1
# [12] = target: Neu5Ac(b2-6)GalNAc
# Summary of the method: as §1
# [13] = target: Neu5Gc(a2-6)Gal(b1-4)GlcNAc
# Summary of the method: as §1
binder,measurement,setting,value
B1,glycan array binding signal (z-score),[1],-0.407
same,glycan array binding signal (z-score),[2],-0.165
same,glycan array binding signal (z-score),[3],-0.403
same,glycan array binding signal (z-score),[4],-0.097
same,glycan array binding signal (z-score),[5],2.77
same,glycan array binding signal (z-score),[6],5.03
same,glycan array binding signal (z-score),[7],-0.405
same,glycan array binding signal (z-score),[8],-0.293
same,glycan array binding signal (z-score),[9],-0.3
same,glycan array binding signal (z-score),[10],-0.404
same,glycan array binding signal (z-score),[11],-0.165
same,glycan array binding signal (z-score),[12],-0.413
same,glycan array binding signal (z-score),[13],-0.437
